# Tau fluor counter: counter-screen for tau fibril formation inhibitors; tau K18 P301L Alexa594 fluorescence, heparin fibrillization; Potency, µM (highest dose often 57.7 µM), inactives show at the highest dose activity change, negative = decrease; 280,000 compounds, 0.93% hits; note: nearly all actives have a fitted effect of over 55% in size
#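 Human K18 P301L tau (15 uM unlabeled plus 0.24 uM Alexa 594-labeled, final) in 100 mM sodium acetate pH 7 was mixed with compound and 20 uM heparin and incubated 6 hr at 37 C.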
# Tau ThT inhib: tau fibrillization inhibition (ThT binding) | 270,000 compounds, 2.1% hits | P10636 | recombinant tau K18 P301L (four-repeat tau fragment), heparin-induced fibrillization, ThT fluorescence | Potency, µM (top dose mostly 57.4 µM), for the others: top-dose activity, negative = inhibition, most hits filed as inhibitors; note: nearly all actives have a fitted effect of over 55% in size
#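 Recombinant human tau K18 fragment […] carrying P301L, 15 uM unlabeled plus 0.24 uM Alexa 594-labeled, was fibrillized with 20 uM heparin in 100 mM sodium acetate pH 7 for 6 hr at 37 C; 30 uM ThT fluorescence read after 1 hr.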
# NPSR antagonist: neuropeptide S receptor (human) antagonism, cAMP; Q6W5P4; CHO-NPSR cells, cAMP TR-FRET, antagonist mode; Potency, µM (series often up to 38.3 µM), without a hit: top-dose activity change, negative = inhibition, actives largely listed as inhibitors; 220,000 compounds, 1% hits; AID 1461; note: nearly all actives have a fitted effect of over 50% in size
# HPGD inh: HPGD (human) dehydrogenase inhibition. P15428. purified HPGD, NADH fluorescence kinetic, PGE2 substrate. Potency, µM, without a hit: at the highest dose activity change, negative = inhibition, most hits filed as inhibitors. 150,000 compounds, 4.3% hits. AID 894; active = well fitted inhibition curve with a large enough effect, not every such curve was filed as active; inconclusive = small, poorly fitted or top-dose-only effect, or another doubt; inactive = no such curve, though single readings can be large or run the other way
#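 20 nM HPGD preincubated 15 min at room temperature with compound in 50 mM Tris-HCl pH 8, 0.01% Tween 20. Started with 1 mM NAD+ and 30 uM prostaglandin E2; NADH fluorescence (360/450 nm) read 5 times over 30-s intervals, last minus first.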
# ALDH1A1 block: ALDH1A1 (human) enzyme inhibition. P00352. Purified ALDH1A1, NADH fluorescence, propionaldehyde substrate. Potency, µM (series often up to 75.3 µM), without a hit: at the highest dose activity, negative = inhibition, usual class: inhibitors. 220,000 compounds, 7.3% hits; active = well fitted inhibition curve with a large enough effect, not every such curve was filed as active; inconclusive = small, poorly fitted or top-dose-only effect, or another doubt; inactive = no such curve, though single readings can be large or run the other way;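 note: plate controls were no enzyme wells and a reference inhibitor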
# Target sequence (P00352 whole entry, looked up): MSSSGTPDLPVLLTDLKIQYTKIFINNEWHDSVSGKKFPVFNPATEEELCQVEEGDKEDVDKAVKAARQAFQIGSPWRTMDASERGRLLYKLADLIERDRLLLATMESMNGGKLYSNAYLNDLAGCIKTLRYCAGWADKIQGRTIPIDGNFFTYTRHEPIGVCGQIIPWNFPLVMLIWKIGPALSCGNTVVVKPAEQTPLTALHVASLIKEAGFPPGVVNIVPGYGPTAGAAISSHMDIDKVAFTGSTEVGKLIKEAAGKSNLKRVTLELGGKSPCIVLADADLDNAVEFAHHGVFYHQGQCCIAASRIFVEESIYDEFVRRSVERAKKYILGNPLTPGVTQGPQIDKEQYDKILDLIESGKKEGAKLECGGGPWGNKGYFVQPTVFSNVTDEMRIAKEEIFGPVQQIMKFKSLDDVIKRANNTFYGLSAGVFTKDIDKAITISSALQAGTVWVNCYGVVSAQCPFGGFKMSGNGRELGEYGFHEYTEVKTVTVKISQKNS
# Tau fibril FP: blocks human tau fibril formation measured by polarization. Potency, µM (titrated, usually from 57.7 µM), for inactives: at the top dose activity, negative = inhibition, actives largely listed as inhibitors. P10636. 280,000 compounds, 0.39% hits. K18 P301L tau heparin fibrillization, Alexa594 FP, 6 h; note: nearly all actives have a fitted effect of over 55% in size
#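 K18 P301L tau (15 uM unlabeled/0.24 uM Alexa 594-labeled, final) + compound + heparin 20 uM final; 100 mM NaOAc pH 7; 6 hr 37 C; ThT 30 uM final added, 1 hr RT; FP ex 555/em 632 nm.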
# * = called active by the depositor; ? = inconclusive; / = no result shown; [ ] = dose if it differs, or a comment. Most compounds without a hit are left out; they make up all but 9.5% or so of the library. Unless noted, calls come from the whole dose curve; as a rule, active = well fitted curve in the direction sought with a large enough effect; inconclusive = small, poorly fitted or top-dose-only effect, or another doubt; inactive = no such curve, though single readings can be large; an effect the other way counts as inactive or inconclusive. Unless noted, % is set by controls: 0 for no effect and ±100 for the full control effect; potency is the fitted concentration of half-maximal effect.
SMILES,Tau fluor counter,Tau ThT inhib,NPSR antagonist,HPGD inh,ALDH1A1 block,Tau fibril FP
C=COCCNC(=O)Nc1ccc(Cl)c(Cl)c1,10%,16%,-3%[46.1 µM],20µM*,-1%,4%
CCCCCn1c(SCC#N)nc2cc(C(=O)NCC3CCCO3)ccc2c1=O (centres undefined),-12%,-12%,7%[46.1 µM],2.5µM*,2%,4%
CC(NC(=O)Cc1ccc(-c2ccccc2)cc1)c1ccccc1 (centres undefined),-9%,?,-22%[46.1 µM],14µM*,11µM*,-13%
Cc1cc(C)nc(SCCc2ccncc2)n1,6%,-9%,-10%[46.1 µM],-21%,25µM*,-3%
COc1ccc(NC(=O)COC(=O)c2ccc(S(=O)(=O)N(C)c3ccccc3OC)cc2)c(OC)c1,-7%,2%,-10%,/,7.1µM*,3%
Nc1ccc(N2CCCCC2)c(S(=O)(=O)Nc2ccccc2Cl)c1,?,?,-15%,/,/,7%
COc1ccc(-n2c(C)cc(C(=O)NC3CCCCC3)c2C)cc1,-7%,-15%,?,1.1µM*,7.9µM*,2%
CCN(CC)C(=O)c1sc2c(c1C)c(=O)n(-c1ccc(Cl)c(Cl)c1)c(=O)n2CC(=O)Nc1cccc(OC)c1,13%,16%,/,/,/,-2%
O=C(c1ccccc1)c1ccc(N2CCCC2)cc1,-10%,?,-24%[46.1 µM],14µM*,?,4%
CC(=O)N1N=C(c2ccccc2)CC1c1cn(Cc2ccccc2)c2ccccc12 (centres undefined),4%,-12%,-36%,-13%,28µM*,-2%
CCOc1ncccc1C(=O)Nc1nnc(C(CC)CC)s1,-12%,-6%,-24%,/,4.5µM*,-1%
CC(=O)c1cc(C)ccc1OC(=O)c1ccco1,-7%,-18%,16%[46.1 µM],-12%,10%,-3%
COc1ccc(-c2ccc3c(N)c(C(=O)c4ccc(OC)c(OC)c4)sc3n2)cc1,?,?,4%[46.1 µM],1%,-3%,4%
CC(CCC#N)[N+](=O)[O-] (centres undefined),-6%,0%,/,-2%,2%,-5%
CN(C(=O)c1cc2ccccc2oc1=O)C1(C)CCS(=O)(=O)C1 (centres undefined),2%,6%,8%,/,-12%,7%
COCCN=c1scc(-c2cc(OC)ccc2OC)n1/N=C/c1c[nH]c2ccccc12,7.9µM*[quencher],?,-36%,-12%,-1%,-10%
CN1CCN(CCCNC(=O)C2CC(=O)N(C3CCCCC3)C2)CC1 (centres undefined),3%,4%,-10%[46.1 µM],0%,0%,2%
COc1ccc(CNC(=O)c2cnc3sc4cc(OC)ccc4n3c2=O)cc1,-16%,-1%,/,/,/,-2%
CCOC(=O)c1cc(S(=O)(=O)Nc2ccc(OC)c(Cl)c2)[nH]n1,-6%,-2%,/,/,/,-10%
Cc1ncc(CCl)c2c1OC(C)(C)OC2,-9%,-7%,-33%[46.1 µM],-22%,-14%,-2%
O=C(c1ccccc1)N1N=C(c2ccco2)CC1c1cccs1 (centres undefined),-4%,-6%,24%,/,?,-2%
CCOC(=O)C1(CCCc2ccccc2)CCN(C(=O)C2=C(C)OCCO2)CC1,-1%,-5%,26%,/,3.2µM*,2%
COc1ccccc1-c1cc(C(=O)NCc2cccs2)no1,-16%,-4%,?,14µM*,?,?
COc1cccc(-c2ccc3c(N)c(C(=O)c4ccc(Br)cc4)sc3n2)c1,2.5µM*[quencher],4.5µM*,/,/,/,?
Cc1ccc(S(=O)(=O)NCCCCCC(=O)NC(C)(C)CO)cc1,-12%,-18%,3%[46.1 µM],-9%,7.9µM*,-1%

# Source: PubChem BioAssay
